Screens as filed in PubChem.
SMN2 splice up: qHTS Assay for Enhancers of SMN2 Splice Variant Expression. HEK293 SMN2-luciferase splicing reporter, luminescence, 30-36 h. Potency, µM (series often up to 46.1 µM), inactives show at the top dose activity change, positive = activation, actives largely listed as activators. actives 2.8% (n = 210,000). AID 1458, 2008; further: % of control where 0% means no effect; nearly all actives have a fitted effect of over 55% in size
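qHTS luciferase splicing reporter: luminescence rises when SMN2 exon 7 is included in transfected HEK293 cells. Compound exposure lasted 30-36 h at 37C, with 4.5 mM final sodium butyrate as control, followed by a ONE-Glo read.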
Rab9 prom act: qHTS Assay for Rab9 Promoter Activators; Huh7 Rab9 promoter-luciferase reporter, luminescence, 24 h; Potency, µM (highest dose often 9.22 µM), for inactives: at the highest dose activation, negative = inhibition, usual class: activators; AID 485297, 2010; actives 2.8% (n = 320,000); further: % of control where 0% means no effect; nearly all actives have a fitted effect of over 60% in size
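Luciferase signal after 10 min detection reagent at ambient indicates Rab9 promoter upregulation; stably transfected Huh7 cells were treated 24 h with compound in DMSO at 37 °C, 5% CO2.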
NPC1 prom act: qHTS Assay for NPC1 Promoter Activators; Huh7 NPC1 promoter luciferase reporter, 24 h; Potency, µM (titrated, usually from 9.22 µM), inactives show top-dose activation, hits mostly activators; actives 2.4% (n = 320,000); AID 485313, 2010; further: % of control where 0% means no effect; nearly all actives have a fitted effect of over 60% in size
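Readout is luciferase luminescence, reflecting NPC1 promoter activation in stably transfected Huh7 cells after 24 h compound exposure at 37 °C in reduced-serum medium with 10% FBS.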
ELG1 genotox: qHTS screen for small molecules that induce genotoxicity in human embryonic kidney (HEK293T) cells expressing luciferase-tagged ELG1 | HEK293T ELG1-luciferase reporter, luminescence, 16 h | Potency, µM (top dose mostly 46 µM), inactives show at the highest dose activity change, positive = activation, actives largely listed as activators | actives 1.3% (n = 330,000) | AID 504466, 2011; further: % of control where 0% means no effect; nearly all actives have a fitted effect of over 60% in size
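ELG1-luciferase HEK293T cells, 2,000/well; compound pinned in; 16 hr, 37 °C, 5% CO2; ONE-Glo, 30 min RT; luminescence on CCD imager.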
KinaseGlo FLuc: Counterscreen for Luciferase (Kinase-Glo TM) Inhibition. AID 1379, 2008. actives 0.28% (n = 200,000). Kinase-Glo luciferase, ATP luminescence, 8 min. Potency, µM (highest dose often 38.3 µM), for the others: top-dose activity change, negative = inhibition, most hits filed as inhibitors; further: on the % scale 0 is the no-effect control and ±100 the full control effect; nearly all actives have a fitted effect of over 60% in size
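Luminescence was the read-out, taken after 8-minute incubation at ambient temperature. Luciferase turned over luciferin with 10 uM ATP in imidazole pH 7.2 buffer containing KCl, MgCl2, Tween 20 and BSA.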
FLuc counter: qHTS profiling assay for firefly luciferase inhibitor/activator using purifed enzyme and Km concentrations of substrates (counterscreen for miR-21 project); actives 6.9% (n = 360,000); Luciferin 4-monooxygenase (Photinus pyralis), P08659; Potency, µM (titrated, usually from 57.5 µM), for inactives: at the top dose activity change, negative = inhibition, hits mostly inhibitors; purified FLuc, Km substrates, luminescence inhibition;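 further: plate controls were vehicle for no effect and reference inhibitor for full effect; nearly all actives have a fitted effect of over 55% in size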
Target sequence (P08659 whole entry, looked up): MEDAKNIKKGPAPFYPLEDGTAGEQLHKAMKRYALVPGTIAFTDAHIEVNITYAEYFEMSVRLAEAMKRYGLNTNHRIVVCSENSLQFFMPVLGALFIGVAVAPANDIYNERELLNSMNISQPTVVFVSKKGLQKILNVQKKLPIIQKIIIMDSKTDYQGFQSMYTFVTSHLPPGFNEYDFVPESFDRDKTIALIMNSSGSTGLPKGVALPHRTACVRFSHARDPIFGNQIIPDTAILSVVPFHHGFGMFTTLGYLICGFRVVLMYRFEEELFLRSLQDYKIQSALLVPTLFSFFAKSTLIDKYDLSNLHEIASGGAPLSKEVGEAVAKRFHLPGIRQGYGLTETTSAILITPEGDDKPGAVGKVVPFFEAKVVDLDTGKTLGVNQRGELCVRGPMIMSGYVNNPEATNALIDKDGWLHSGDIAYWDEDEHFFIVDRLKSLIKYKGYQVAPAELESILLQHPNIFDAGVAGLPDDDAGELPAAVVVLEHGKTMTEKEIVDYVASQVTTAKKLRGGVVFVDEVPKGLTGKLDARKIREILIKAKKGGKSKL
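Purified P. pyralis luciferase, 10 nM final, with Km-level 10 uM D-luciferin and 10 uM ATP in 50 mM Tris acetate pH 7.5, 10 mM Mg acetate, 0.01% Tween-20, 0.05% BSA; 6-point qHTS titration about 60 µM downward; luminescence read.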
The depositor's hits bear a star; ? = inconclusive; / = no result shown; [ ] = dose if it differs, or a comment. The list is not random: actives were taken first. Their share in the collection is about 7.5%. The call rests on the fitted dose curve; in most records, active means well fitted curve in the direction sought with a large enough effect; inconclusive means small, poorly fitted or top-dose-only effect, or another doubt; inactive means no such curve, though single readings can be large; an effect the other way counts as inactive or inconclusive. Potency means the concentration at half of the fitted maximal effect.

SMILES	SMN2 splice up	Rab9 prom act	NPC1 prom act	ELG1 genotox	KinaseGlo FLuc	FLuc counter
Cc1ccccc1-n1nc(CO)c(C(=O)NCCc2ccccc2)n1	-10.0%	/	/	/	/	-3.5%
COc1ccccc1-c1cc(C(=O)N2CCCc3ccccc32)no1	3.5%	14.3%	2.1%	9.4%	2.0%	?
CC(O)CN=c1cc(-c2ccccc2)oc2ccc(Cl)cc12 (stereo not drawn)	16.7%	?	?	?	3.8%	15.1µM*
Cc1cc(C)n(-c2ccc(C(=O)Nc3ccc(C)c(S(=O)(=O)N(C)C)c3)cc2)n1	-14.7%[1.84 µM]	-20.3%	-4.1%	-9.8%	-0.4%	16.9µM*
O=C(Nc1ccc(N2CCCCC2)cc1)c1cccnc1	22.4µM*	?	?	9.2µM*	-1.3%	21.3µM*
COc1ccc2nc(N/C(N)=N/S(C)(=O)=O)nc(C)c2c1	/	13.6%	16.7%	?	/	15.1µM*
COc1ccc(Cc2nc(C(=O)Nc3ccc(Cl)cc3)cs2)cc1	-75.4%	0.0%	-4.4%	?	-4.4%	?
O=C(Nc1ccc(F)cc1F)C1CCCN(c2ncnc3c2nc2n3CCCCC2)C1 (stereo not drawn)	/	-2.2%	-2.7%	-6.1%	/	4.7%
O/N=C/c1ccc(OCC(O)COc2ccc(/C=N/O)cc2)cc1	-9.0%	1.7%	1.1%	-0.6%	-2.6%	15.1µM*
C=CCc1ccccc1OCc1nc2ccccc2n1CC	-12.2%	/	/	/	/	?
O=C(N/N=C/c1cccnc1)c1ccccc1Cl	/	24.9%	24.1%	14.7%	/	10.7µM*
O=C(O)c1cccc(N2CCCC2=O)c1	-2.1%	-0.8%	-0.5%	3.5%	7.2%	-17.9%
Cc1nnc(SCc2nnc(-c3ccccc3Br)o2)n1-c1ccccc1	-11.0%	-1.2%	-0.7%	0.9%	0.2%	-14.0%
CC(=O)Nc1ccc(N=Nc2ccc(O)cc2)cc1	-0.9%[1.84 µM]	3.55µM*	?	?	-4.4%	10.7µM*
O=C(NCc1ccccc1F)C1CCN(c2nnc(-n3cccc3)s2)CC1	/	/	/	/	/	-11.1%
CC(C)CN=c1cc(-c2ccccc2)oc2ccc(Cl)cc12	17.2%	20.1%	15.9%	3.5%	0.6%	?
O=C(N/N=C/c1ccncc1)c1cccc(N/N=C/c2ccncc2)c1	?	?	3.55µM*	-2.0%	1.9%	10.7µM*
COc1ccc(/C=C/C(=O)Nc2nc(-c3cccs3)ns2)cc1OC	/	/	/	/	/	-1.5%
O=C(Nc1nc2ccccc2c(=O)s1)c1ccco1	/	-12.7%	-1.9%	-0.1%	/	15.1µM*
O=C(N/N=C/c1cccnc1)c1ccc2ccccc2c1O	/	26.9%	12.8%	?	/	5.36µM*
Cc1cccc(C(=O)Nc2cccc(C(=O)N/N=C/c3ccccn3)c2)c1	/	-5.1%	0.4%	-0.3%	/	19µM*
O=C(COC(=O)Cc1c(Cl)cccc1Cl)NC1CCCC1	/	/	/	2.0%	/	/
COc1ccc(NC(=O)c2nnn(CC(=O)Nc3ccc4c(c3)OCO4)c2N)c(OC)c1	/	17.9%	18.6%	1.1%[9.26 µM]	/	1.9µM*
COC(=O)Cc1[nH]n(-c2ccccc2)c(=O)c1C(C)=Nc1ccccc1	-14.2%	3.16µM*	?	10.1%	-2.2%	?
N#CCc1ccc(NC(=O)Nc2cccc(Cl)c2)cc1	-13.9%	29.0%	?	4.6%	-2.6%	16.9µM*
SMILES	SMN2 splice up	Rab9 prom act	NPC1 prom act	ELG1 genotox	KinaseGlo FLuc	FLuc counter
Cc1cccc(NC(=O)NC2CCCCCCC2)c1	/	3.55µM*	1.58µM*	?	/	10.7µM*
CCCCOc1ccc(C(=S)N2CCC(C(N)=O)CC2)cc1	?	4.47µM*	?	?	-1.0%	23.9µM*
COc1ccccc1OCC(=O)Nc1ccc(S(=O)(=O)Nc2cc(C)on2)cc1	/	0.0%	-0.2%	2.1%	/	1.2%
Cc1cc(NC(=O)c2cnn3cccnc23)no1	?	?	?	4.11µM*	-8.3%	?
CCOc1ccc(NC(=O)Nc2cc(-c3ccccc3)sc2C(=O)OC)cc1	-12.1%	-2.8%	-1.9%	-1.7%	-0.2%	?
COc1ccc(C2=CC(=O)CC(C)(C)C2)cc1	/	16.9%	1.2%	7.1%	/	-22.0%
CCOc1cc(/C=C2\SC(=S)N(NC(=O)c3cccnc3)C2=O)ccc1O	-1.7%	-2.0%	0.2%	0.0%	-6.3%	26.9µM*
Cc1ccc(/C=C/C(=O)Nc2cc(C)on2)cc1	?	3.98µM*	2.51µM*	?	-6.0%	?
Cn1c(C(=O)N2CCCC(C(=O)O)C2)cc2sccc21 (stereo not drawn)	-11.5%	0.2%	-1.0%	0.6%	0.4%	3.2%
Nc1c(C(=O)O)sc2nc(-c3ccccc3)c3c(c12)CCCC3	-5.6%	0.9%	-0.9%	0.8%	-1.7%	-1.0%
O=C(O)CSc1nc2ccccc2s1	/	0.2%	-2.3%	0.6%	/	-16.4%
COc1ccc(-c2noc(-c3ccc(C)cc3Cl)n2)cc1OC	8.8%	/	/	/	/	?
COc1ccc(Nc2nc(N)c3ccccc3n2)c(OC)c1	/	4.47µM*	3.55µM*	?	/	7.57µM*
CC(C)(C)OC(=O)[C@H](C1N[C@@H](C(=O)O)C(C)(C)S1)N1C(=O)c2ccccc2C1=O (stereo partly drawn)	-0.7%[9.22 µM]	/	/	/	-3.7%[7.66 µM]	/
COc1ccc(CCNC(=O)Cn2nnc(-c3ccc(N4CCOCC4)cc3)n2)cc1OC	?	?	3.4%	8.2%	-8.3%	3.01µM*
O=C(O)c1ccc(NC2=C(Cl)C(=O)c3ccccc3C2=O)cc1	/	-42.1%	-32.5%	-15.6%	/	?
CCCCc1ccc(NC(=O)COc2cccc3c(=O)n(C)ccc23)cc1	/	/	/	/	/	-0.9%
O=C1SC(SCc2ccccc2Cl)=N/C1=C\c1ccc(C(=O)O)cc1	-0.2%	-3.8%	-4.5%	-0.5%	-1.0%	21.3µM*
COC(=O)[C@H](COC(C)(C)C)NC(=O)O[C@@H]1C(=O)c2cc(Br)ccc2O[C@H]1c1cccc(OC)c1	7.9%	/	/	/	-0.9%	/
CCn1c(SCc2ccc(C(=O)Nc3nccs3)cc2)nnc1-c1ccc(N)cc1	14.8%	0.3%	11.7%	-4.6%	-4.5%	16.9µM*
CC(=O)c1cccc(NC(=O)NC2CCCCCCC2)c1	/	24.2%	25.4%	1.6%	/	16.9µM*
O=C(N/N=C/c1ccccn1)c1ccc(NC(=O)c2cccc([N+](=O)[O-])c2)cc1	0.9%	9.1%	5.5%	-4.4%	-0.2%	?
Cc1nn(-c2ccc(N3CCCCC3)nn2)c(C)c1CCC(=O)Nc1ccc(F)cc1	/	?	?	5.5%	/	13.5µM*
CCOC(=O)c1cc(NC(=O)c2ccc(F)cc2)c(=O)n2c1oc1ccc(Cl)cc12	?	/	/	/	/	4.4%
